Several values for one entry are separate records, joined by “and”; a condition that tells them apart may be missing. Equal values may be shown once. Screen size: about 260,000 compounds; about 1,500 (0.58%) were called active. Inconclusive results (about 5%) are left out.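 Rule for the calls: active = inhibition above a set limit at one or more doses, reproduced on every date tested; inconclusive = results disagree between test dates, or hit never tested in dose response; inactive = the rest.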 Only a sample is shown. Potency and affinity values are given separately.
The molecules below were run against Virion infectivity factor (Human immunodeficiency virus type 1 group M subtype B (isolate BH10)) + Virion infectivity factor (Human immunodeficiency virus type 1 group M subtype B (isolate BRU/LAI)) + Virion infectivity factor (Human immunodeficiency virus type 1 group M subtype B (isolate PCV12)) + Virion infectivity factor (Human immunodeficiency virus type 1 group M subtype B (isolate HXB2)) + DNA dC->dU-editing enzyme APOBEC-3G (Homo sapiens) (UniProt P69720+P69721+P69722+P69723+Q9HC16) (assay: inhibitors of Vif binding to APOBEC3G peptide, primary screen, biochemical, TR-FRET, GST-Vif 1-94, biotin-A3G peptide, dose response retest (AID 1117319;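 note: Vif residues 1-94 fused to GST binding biotinylated APOBEC3G peptide 110-148; 0% = full assay without inhibitor and 100% = GST in place of GST-Vif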)). Settings: stronger effect = higher value.

inhibition, inactive:
Cc1cc(C)cc(NC(=O)CCNS(=O)(=O)c2ccc3c(c2)oc(=O)n3C)c1 17.7%, CC1CC(C)(C)NC(=S)N1CCCC(=O)Nc1ccc(Br)cc1 (stereo unspecified) -9.53%, O=C(NC1CCCCC1)C12CC3CC(CC(Cl)(C3)C1)C2 9.37%, COc1ccc(O)c(CN2CC3CCC(CC3)C2)c1 4.35%, COc1ccc(N2CCN(C(=O)COC(=O)CNC(=O)c3ccccc3)CC2)cc1 3.12%, CC1(C)NC(=O)N(CC(=O)NNC(=O)c2ccccc2F)C1=O -5.82%, FC(F)(F)c1cnc(N2CCN(C(=S)NCc3ccccc3)CC2)c(Cl)c1 -5.24%, COc1cc2[nH]c3c(=O)n(N)c(=O)[nH]c3c2cc1OC -6%, O=[N+]([O-])c1ccccc1S(=O)(=O)NC1CCCCCCC1 8.73%, O=[N+]([O-])c1ccccc1S(=O)(=O)Nc1ncccn1 5.53%, CCN(C(=O)COC(=O)c1oc2ccc(OC)cc2c1C)C1CCCCC1 -5.77%, CC1CCCN(C(=O)NC(=O)c2ccc(Cl)cc2)C1 (stereo unspecified) -0.86%, Cc1cc(C)cc(NC(=O)CCNS(=O)(=O)c2cc(Br)cnc2N)c1 -18.9%, Cc1ccc(NC(=O)CCNS(=O)(=O)c2cc(Br)cnc2N)cc1Cl 5.11%, O=C(COC(=O)CCCSc1nc2ccccc2[nH]1)Nc1cccc(F)c1 -3.43%, COC(=O)c1ccc(Cn2nnc3ccccc32)cc1 26.1%, Cc1ccc(S(=O)(=O)N2C(=O)CCC2C(N)=O)cc1 (stereo unspecified) -11.2%, O=C(C1CCCO1)N1CCC(O)(c2ccccc2)CC1 (stereo unspecified) -9.62%, O=C(C1CCCO1)N1CCN(C(=S)NC2CC2)CC1 (stereo unspecified) -5.45%, Cc1c(C)c(C)c(CN2CCSCC2)c(C)c1C 21.2%, CCN(C(=O)CN1CCN(c2ccccc2)CC1)c1c(N)n(Cc2ccccc2)c(=O)[nH]c1=O -6.89%, CCN(C(=O)CN1CCN(c2ccc(OC)cc2)CC1)c1c(N)n(Cc2ccccc2)c(=O)[nH]c1=O 20.7%, CC(=O)c1ccc(N2CCN(CC(=O)N(CC(C)C)c3c(N)n(CC(C)C)c(=O)[nH]c3=O)CC2)cc1 19.2%, CC(C)CN(C(=O)CN1CCN(c2ccc([N+](=O)[O-])cc2)CC1)c1c(N)n(CC(C)C)c(=O)[nH]c1=O 13.2%, Cc1cc(C(C)(C)C)oc1C(=O)N(CC(=O)NC1CCCC1)Cc1ccc(F)cc1 0.27%, CCOC(=O)C1(Cc2cccc(F)c2)CCN(Cc2ccon2)CC1 -4.55%, Cc1ccccc1C(=O)O/N=C1\CCS(=O)(=O)c2sccc21 1.21%, CCOc1ccc(S(=O)(=O)Nc2cc(OC)ccc2OC)cc1 6.81%, CCCCOc1ccc(S(=O)(=O)Nc2cc(OC)ccc2OC)cc1 1.88%, CCOc1ccc(/C=N/NC(=O)CN2CCCCCCC2)cc1 7.01%, COc1ccc(NC(=O)NNC(=O)c2ccc(Cl)cc2Cl)cc1OC 0.67%, O=C(O)c1ccc(NS(=O)(=O)c2ccc3c(c2)C2C=CCC2C(c2ccccc2F)N3)cc1 (stereo unspecified) -10%, O=C(O)c1cccc(S(=O)(=O)Nc2ccccc2Cl)c1 65.8%, Cc1c(Cl)cccc1NS(=O)(=O)c1ccccc1 -1.9%, COc1cccc(NS(=O)(=O)c2ccc3c(c2)NC(=O)CC(=O)N3)c1 -6.3%, CN(C)CCNC(=O)Cn1nc(C(F)F)cc1C1CC1 12.5%, O=C(Nc1nc2c(ccc3ccccc32)s1)c1cc([N+](=O)[O-])ccc1N1CCOCC1 -2.48%, CC(=O)Oc1ccccc1C(=O)N1CCN(S(=O)(=O)c2ccc3ccccc3c2)CC1 -7.33%, CC(=O)c1ccc(NC(=O)Cn2nc(C)cc2C)cc1 1.14%, Cc1cc(C)n(CC(=O)NNC(=O)c2ccc(S(C)(=O)=O)cc2)n1 -6.9%, Cc1nc(C)n(CC(O)COc2ccc(C(=O)c3ccccc3)cc2)n1 (stereo unspecified) 11.5%, CCCc1cc(=O)oc2c(CN3CCCC3)c(O)ccc12 -2.7%, CCc1cc(=O)oc2cc(C)c(CN3CCCC(C)C3)c(O)c12 (stereo unspecified) 11.2% and 11.8%, CCCc1cc(=O)oc2c(CN3CCCC3)c(O)c(Cl)cc12 8.61%, Cc1cc2oc(=O)cc(CN3CCCCC3)c2cc1O -5.08%, Fc1ccc2nc(Nc3ccccc3)sc2c1 -8.41%, CCCCNC(=O)CN1CCN(Cc2ccc3cc(OC)ccc3c2)CC1 -10.8%, CCN1CCc2c(sc3c2c(NCc2ccco2)nc2nnnn23)C1 11.3%, CSc1nc(NCc2ccco2)c2c3c(sc2n1)CN(C)CC3 21.2%, Cc1ccc(OCC(=O)N/N=C2/SCC(=O)N2Cc2ccco2)cc1 11.4%, Cc1ccc(-c2nnc(SCC(=O)NNC(=O)COc3cccc(C)c3)n2C)cc1 -3.33%, COCCn1c(C)cc(C(=O)CSc2nc3ccccc3c(=O)[nH]2)c1C 25.5%, C=CCn1c(C)cc(C(=O)CSc2nc3ccccc3c(=O)[nH]2)c1C 11.7%, COc1ccccc1C1CCN(Cc2ccc(Cl)c(Cl)c2)CC1 -7.3%, CC(C)(C)C(=O)Cn1c[n+](N)cn1 2.71%, Cc1c(Br)c(=O)oc2c(Br)c(O)ccc12 -6.73%, Cc1c(Br)c(=O)oc2c(C)c(O)ccc12 -26.6%, Cc1cc(SCC(=O)N/N=C/c2ccc(O)cc2O)c(C)cc1Br 31.7%, Cc1cc(SCC(=O)N/N=C/c2ccc(O)c(O)c2)c(C)cc1Br 7.89%, COc1ccc(CN2C(=O)c3cccnc3C2=O)cc1S(=O)(=O)N1CCCCC1C (stereo unspecified) 1.43%, CCOC(=O)C1=C(C)C(c2ccccc2OC)NC(=O)N1 (stereo unspecified) 25.5%, O=C(c1ccccc1)c1ccc(Oc2ncccn2)cc1 -0.66%, N#CCc1ccc(Oc2ncccn2)cc1 2.04%, O=C(COC(=O)c1ccccc1Nc1ccc(SC(F)F)cc1)NC1CC1 -3.33%, CCCCCOc1ccc(C(=O)NCC(=O)NCC(=O)OCC)cc1 21.7%, CCCCOc1ccc(C(=O)NCC(=O)OCCCOC(=O)CNC(=O)c2ccc(OCCCC)cc2)cc1 -9.89%, O=C(O)c1cc2n(n1)C(C(F)(F)F)CC(c1ccco1)N2 (stereo unspecified) 23.7%, NC(=O)c1cc2n(n1)C(C(F)(F)F)CC(c1ccco1)N2 (stereo unspecified) 28%, NC(=O)C1CCN(C(=O)c2cc3n(n2)C(C(F)(F)F)CC(c2ccco2)N3)CC1 (stereo unspecified) 21.3%, COc1ccccc1N1CCN(C(=O)c2cc3n(n2)C(C(F)(F)F)CC(c2ccco2)N3)CC1 (stereo unspecified) 3.76%, O=C(c1cc(-n2cnnc2)ccc1Cl)N1CCN(c2nc(-c3ccccc3)cs2)CC1 -0.17%, O=C(NC12CC3CC(CC(C3)C1)C2)N(Cc1ccccc1)Cc1ccncc1 -2.12%, Cc1cc(C)n2nc(SCCCC(=O)c3ccccc3)nc2n1 -0.54%, COc1ccccc1NC(=S)NNC(=O)c1cc(C)n(C)n1 5.87%, COc1ccc2[nH]c(C)c(CCNC(=S)Nc3ccccc3C)c2c1 -0.27%, O=c1oc2cc(O)ccc2c2oc3cc(O)ccc3c12 21.4%, O=c1oc2ccccc2c2oc3cc(O)c(O)cc3c12 24.2%, O=c1oc2cc(O)ccc2c2ccccc12 -45.8%, O=c1oc2cc(O)c(Cl)cc2c2ccccc12 -238%, COc1cccc(NC(=O)CN(C)C(=O)c2cc(-c3cccc(Br)c3)nc3ccccc23)c1 4.76%, CCOC(=O)c1nc(NCc2cccc(OC)c2)c2ccccc2n1 -2.69%, O=C(COC(=O)c1cc(=O)[nH]c2ccccc12)NC1CCCC1 8.34%, CCOC(=O)c1cnc2c(C#N)cnn2c1N -5.32%, CCOC(=O)c1cnc2c(C(=O)OCC)cnn2c1N 4.51%, CCSc1nc(-c2ccccc2)c(-c2ccccc2)n1CC(O)CO (stereo unspecified) -5.14%, Cc1ccc[n+](-c2[nH]c(=O)sc2/C=N/N=C(\[O-])CCn2c3ccccc3c3ccccc32)c1 -0.87%, CCc1ccc[n+](-c2[nH]c(=O)sc2/C=N/NC([S-])=Nc2ccccc2)c1 30%, O=C(Nc1ccc(F)cc1Cl)c1ccc2c(=O)n3c(nc2c1)CCC3 2.76%, O=C(CSc1ccc2c(c1)OCCO2)N1CCN(c2ccccc2O)CC1 14.3%, Nc1cc(Cl)ccc1Oc1ccccc1 -0.78%, Nc1cc(Cl)ccc1Oc1ccc(Cl)cc1 14.4%, CC(=O)Nc1ccc(S(=O)(=O)NCCC(=O)N2CCC(Cc3ccccc3)CC2)cc1 -8.11%, CCC(=O)N(CCC1(C(C)C)CCOC(C)(C)C1)Cc1ccco1 (stereo unspecified) 1.68%, O=C(CC1C(=O)NCCN1Cc1ccccc1)NCCN1CCCCC1=O (stereo unspecified) 4.62%, CC(C)(C)CN1CCNC(=O)C1CC(=O)NCCN1CCCc2ccccc21 (stereo unspecified) 20.1%, Cc1ccccc1NC(=O)c1cnn(-c2ccccc2)c1C -7.17%
